Assay outcomes: PubChem BioAssay, National Center for Advancing Translational Sciences (NCATS)
TDP1 block: qHTS Assay for Inhibitors of Tyrosyl-DNA Phosphodiesterase (TDP1); actives 0.28% (n = 350,000); AID 485290, 2010; Potency, µM (top dose mostly 130 µM), for the others: at the highest dose activity change, negative = inhibition, actives largely listed as inhibitors; recombinant TDP1, AlphaScreen DNA substrate cleavage; also: potency is read from the fitted curve at half-maximal effect; % is scaled to controls: 0 for no effect and ±100 for the full control effect; nearly all actives have a fitted effect of over 40% in size
Target sequence (Q9NUW8 whole entry, looked up): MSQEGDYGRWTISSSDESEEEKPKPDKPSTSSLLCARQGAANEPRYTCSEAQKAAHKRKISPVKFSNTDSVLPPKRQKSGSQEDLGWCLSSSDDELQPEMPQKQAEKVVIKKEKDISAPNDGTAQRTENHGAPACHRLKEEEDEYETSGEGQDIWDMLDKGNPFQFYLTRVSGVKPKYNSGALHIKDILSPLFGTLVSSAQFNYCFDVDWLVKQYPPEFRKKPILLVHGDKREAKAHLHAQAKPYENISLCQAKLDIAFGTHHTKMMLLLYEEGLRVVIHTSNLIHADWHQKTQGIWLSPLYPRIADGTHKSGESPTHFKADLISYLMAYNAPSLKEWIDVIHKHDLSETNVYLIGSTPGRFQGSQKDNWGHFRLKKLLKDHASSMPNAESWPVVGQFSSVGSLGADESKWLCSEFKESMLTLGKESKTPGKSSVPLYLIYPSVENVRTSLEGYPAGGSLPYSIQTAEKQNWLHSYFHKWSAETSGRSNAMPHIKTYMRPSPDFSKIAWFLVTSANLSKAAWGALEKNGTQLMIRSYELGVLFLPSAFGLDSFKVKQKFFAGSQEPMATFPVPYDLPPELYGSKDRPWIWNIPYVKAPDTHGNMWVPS
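AlphaScreen read-out: signal falls as enzyme removes the 3' tyrosine-FITC from a 5'-biotinylated DNA oligo (15 nM, 5 min, RT). Enzyme was E. coli-made recombinant Tdp1 at 1 nM, exposed to compound for 15 min beforehand; beads 10 ug/ml, 10 min.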
TGFb inhibitor: qHTS for Inhibitors of TGF-b; HepG2 CAGA-GFP TGF-b/SMAD3 reporter, GFP fluorescence, 18 h; TGF-beta stimulated, 500 pg/mL final; actives 1.2% (n = 410,000); Potency, µM (highest dose often 46.1 µM), for inactives: top-dose activity, negative = inhibition, hits mostly inhibitors; AID 588855, 2011; also: potency is read from the fitted curve at half-maximal effect; % is scaled to controls: 0 for no effect and ±100 for the full control effect; nearly all actives have a fitted effect of over 65% in size
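Inhibition was scored as loss of TGF-beta-induced (500 pg/mL final, 18 hours, 37 degrees C) GFP in HEPG2 cells carrying a CAGA-GFP reporter, in DMEM with 1% FBS. Well GFP was summed per cell; Activity was normalised to unstimulated and stimulated DMSO wells, then concentration-response fitting.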
DT40 TDP1 no CPT: qHTS for Inhibitors of human tyrosyl-DNA phosphodiesterase 1 (TDP1): qHTS in cells in absence of CPT; DT40 Tdp1-/- hTDP1 cells, no CPT, ATP luminescence, 48 h; Potency, µM (highest dose often 46.2 µM), for the others: at the top dose activity change, negative = growth inhibition, usual class: inhibitors; actives 15% (n = 420,000); also: potency is read from the fitted curve at half-maximal effect; % is scaled to controls: 0 for no effect and ±100 for the full control effect; nearly all actives have a fitted effect of over 55% in size
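No-CPT arm: Tdp1-/-;hTDP1 DT40 cells (400/well) plus compounds, incubated ≥48 hr at 37 °C. Readout CellTiter-Glo luminescence.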
IL-1B inflam inh: qHTS for Inhibitors of Inflammasome Signaling: IL-1-beta AlphaLISA Primary Screen | actives 4.7% (n = 360,000) | THP-1 LPS/ATP IL-1B secretion, AlphaLISA, 16 h; active compounds read low | activity change, % at 57.5 µM; in the data active = activity change below about -50%; inconclusive = mostly about -30% to -49%; also: % is scaled to controls: 0 for no effect and ±100 for the full control effect
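Secreted IL-1B measured by AlphaLISA bead assay after 16 h compound exposure of THP-1 cells; compounds (final up to 57.5 uM) added 1 h before LPS (250 ng/mL) and ATP (1.25 mM) stimulation; lower signal means less secretion.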
TDP1 cell CPT: qHTS for Inhibitors of human tyrosyl-DNA phosphodiesterase 1 (TDP1): qHTS in cells in presence of CPT; chicken DT40 Tdp1-/-;hTDP1 cells + 20 nM CPT, ATP luminescence, 48 h; Potency, µM (top dose mostly 46.2 µM), inactives show top-dose activity change, negative = growth inhibition, hits mostly inhibitors; actives 12% (n = 420,000); also: potency is read from the fitted curve at half-maximal effect; % is scaled to controls: 0 for no effect and ±100 for the full control effect; nearly all actives have a fitted effect of over 55% in size
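Chicken DT40 Tdp1-/- cells stably complemented with human TDP1 were seeded at 400 cells/well in medium containing 20 nM camptothecin, exposed to pin-transferred compounds, and grown at 37 °C for at least 48 hr. Viability was read as ATP luminescence.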
HepG2 tox: qHTS for Inhibitors of TGF-b: Cytotox Counterscreen; HepG2 CAGA-GFP viability, ATP luminescence, 18 h; Potency, µM (titrated, usually from 46.1 µM), for inactives: at the top dose activity change, negative = cytotoxicity, usual class: cytotoxic; actives 0.76% (n = 410,000); also: potency is read from the fitted curve at half-maximal effect
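CellTiter-Glo luminescence gave cytotoxicity after 18 hours at 37 degrees C. The cells were HepG2 CAGA-GFP in 1% FBS DMEM, stimulated with 500 pg/mL TGF-beta after compound addition. %Activity was normalised to no-cell wells (complete cell-killing) and DMSO (no toxicity), and curves were fitted and classified.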
Active calls of the source: *; [ ] = dose if it differs, or a comment. Most compounds without a hit are left out; they make up all but 19% or so of the library. Unless noted, calls follow the shape of the dose curve; as a rule, active = well fitted curve in the direction sought with a large enough effect; inconclusive = small, poorly fitted or top-dose-only effect, or another doubt; inactive = no such curve, though single readings can be large; an effect the other way counts as inactive or inconclusive.

CCCN(CCC)S(=O)(=O)c1ccc(C(=O)OCCN2C(=O)c3cccc4c(N5CCOCC5)ccc(c34)C2=O)cc1 was read as TDP1 block -9%, TGFb inhibitor 16%, DT40 TDP1 no CPT inconclusive, IL-1B inflam inh 43, TDP1 cell CPT inconclusive and HepG2 tox -2%.
`COc1ccc(/C=N/NC(=O)c2cccc([N+](=O)[O-])c2)cc1OS(=O)(=O)c1ccccc1` gave TDP1 block 8%, TGFb inhibitor -2%, DT40 TDP1 no CPT 16µM*, IL-1B inflam inh -19, TDP1 cell CPT inconclusive and HepG2 tox -7%.
c1ccc(CNc2nc(-c3ccc4c(c3)OCO4)nc3ccccc23)cc1 was read as DT40 TDP1 no CPT inconclusive and TDP1 cell CPT -3%.
Screening CCC(=O)OCc1cnc(C)c2oc(=O)c(C(=O)Nc3ccc(CC)cc3)cc12 returned TDP1 block 6%, TGFb inhibitor inconclusive, DT40 TDP1 no CPT inconclusive, TDP1 cell CPT -25% and HepG2 tox -70%.
Screening Cc1ccc(-n2c(=O)c3cccnc3n2CC(=O)Nc2cc(Cl)ccc2C)cc1 returned TDP1 block 3%, TGFb inhibitor -6%, DT40 TDP1 no CPT -21%, TDP1 cell CPT -15% and HepG2 tox -3%.
For COc1ccccc1-c1c(C)oc2c(CN3CCCC(C)C3)c(O)ccc2c1=O (stereo not drawn) the results were TGFb inhibitor 0%, DT40 TDP1 no CPT inconclusive, IL-1B inflam inh -11, TDP1 cell CPT -9% and HepG2 tox -19%.
Screening N#Cc1ccc(-c2nc3ccc(Cl)cn3c2Cc2cccc(Cl)c2)cc1 returned TGFb inhibitor inconclusive, DT40 TDP1 no CPT 21µM*, IL-1B inflam inh -15, TDP1 cell CPT inconclusive and HepG2 tox -47%.
For COc1ccc(/C=C2/SC(=O)N(CCNC(=O)C3COc4ccccc4O3)C2=O)cc1 (stereo not drawn) the results were TDP1 block 5%, TGFb inhibitor inconclusive, DT40 TDP1 no CPT 21µM*, IL-1B inflam inh 8, TDP1 cell CPT inconclusive and HepG2 tox -31%.
`Oc1ccc(/C=N/NC(=S)NC2CC3CCC2C3)cc1` (stereo not drawn) gave TDP1 block 6%, TGFb inhibitor -27%, DT40 TDP1 no CPT inconclusive, IL-1B inflam inh -66*, TDP1 cell CPT inconclusive and HepG2 tox -30%.
Cc1nc(N2CCN(S(=O)(=O)c3cccc4nonc34)CC2)c2c3c(sc2n1)CCCC3 was read as TDP1 block 0%, TGFb inhibitor 7%, DT40 TDP1 no CPT 16µM*, IL-1B inflam inh -3, TDP1 cell CPT inconclusive and HepG2 tox -2%.
For CCS(=O)(=O)Nc1ccc(C2=NN(S(=O)(=O)CC)C(c3cccs3)C2)cc1 (stereo not drawn) the results were TDP1 block 4%, TGFb inhibitor 2%, DT40 TDP1 no CPT 4%, IL-1B inflam inh -5, TDP1 cell CPT -17% and HepG2 tox 4%.
`Cc1cc(C)cc(NC(=O)C(=O)NC(C)c2ccccc2)c1` (stereo not drawn) gave TDP1 block -4%[12.3 µM], TGFb inhibitor -20%, DT40 TDP1 no CPT inconclusive, TDP1 cell CPT inconclusive and HepG2 tox -2%.
Screening CC(NCC(=O)NCC(=O)Nc1ccc(F)cc1)c1cccc(C(F)(F)F)c1 (stereo not drawn) returned TDP1 block 1%, TGFb inhibitor 11%, DT40 TDP1 no CPT -13%, IL-1B inflam inh -5, TDP1 cell CPT -25% and HepG2 tox -7%.
`CC(C)OCCCNC(=O)CCCn1c(SCC(=O)c2ccc(Br)cc2)nc2c(sc3ccccc32)c1=O` gave TDP1 block 6%, TGFb inhibitor -13%, DT40 TDP1 no CPT -23%, TDP1 cell CPT -13% and HepG2 tox 2%.
`COc1ccc(N=C/C=C2\C=C(c3ccccc3)OC(C)(C)O2)cc1` gave TDP1 block 10%, TGFb inhibitor -3%, DT40 TDP1 no CPT inconclusive, IL-1B inflam inh -1, TDP1 cell CPT 16µM* and HepG2 tox -10%.
`CCCCCn1c(=O)[nH]c2cc(C(=O)Nc3cc(OC)cc(OC)c3)ccc2c1=O` gave TDP1 block -3%, TGFb inhibitor -10%, DT40 TDP1 no CPT 23µM*, TDP1 cell CPT 13µM* and HepG2 tox -10%.
`Cc1nc2ccccc2c(=O)n1-c1ccc(NC(=O)c2cccc([N+](=O)[O-])c2)cc1` gave TDP1 block 0%, TGFb inhibitor -11%, DT40 TDP1 no CPT 21µM*, TDP1 cell CPT 18µM* and HepG2 tox -13%.
Screening N#Cc1ccc(S(=O)(=O)N2CCN(c3ncccn3)CC2)cc1 returned TDP1 block 3%, TGFb inhibitor -4%, DT40 TDP1 no CPT -9%, IL-1B inflam inh -5, TDP1 cell CPT -2% and HepG2 tox -12%.
`Clc1ccc(-c2noc3ncnc(NCCCN4CCN(c5ccccc5)CC4)c23)cc1` gave TDP1 block 2%, TGFb inhibitor inconclusive, DT40 TDP1 no CPT inconclusive, TDP1 cell CPT inconclusive and HepG2 tox -39%.
For O=C(NC(Cc1ccccc1)C(=O)N1CCN(c2ccccc2O)CC1)c1ccccc1 (stereo not drawn) the results were TDP1 block -9%[0.505 µM], TGFb inhibitor 4%, DT40 TDP1 no CPT 16µM*, IL-1B inflam inh -8, TDP1 cell CPT inconclusive and HepG2 tox -4%.
For CCC(=O)Oc1c(C(=O)CC)cc2c(C)cc(=O)oc2c1C the results were TDP1 block 0%, TGFb inhibitor -10%, DT40 TDP1 no CPT inconclusive, IL-1B inflam inh -65*, TDP1 cell CPT inconclusive and HepG2 tox 0%.
Screening CCOc1ccc(CCNC(=O)Cn2nnc(-c3ccccc3)n2)cc1OCC returned TDP1 block 6%, TGFb inhibitor 1% and HepG2 tox -12%.
CC(c1ccon1)N(C)C(=O)c1ccc2nc(Cc3cccc(Cl)c3)oc2c1 (stereo not drawn) was read as TDP1 block 0%, TGFb inhibitor -9%, DT40 TDP1 no CPT inconclusive, IL-1B inflam inh 0, TDP1 cell CPT inconclusive and HepG2 tox 3%.
